The text below walks through data of PubChem BioAssay.

Unmarked numbers belong to inactive results.

This assay can be described thus: growth of efflux-deficient E. coli DRC39 – strain DRC39, OD650, 24 h, E. coli filamentation inducers, primary screen (AID 1178).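 Also: growth measured as culture turbidity by optical density at 650 nm; test concentration not given here.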 The following applies: E. coli DRC39 acrAB, higher = more signal, called active from +8 up or from −8 down.
With `COC(=O)[C@H](C)NC(=O)CCC1CC(OC(=O)NCc2cccc3ccccc23)CC2(CCCC(COC(=O)NCc3ccccc3)O2)O1` (stereo partly specified), the z-score is -0.221.

With `O=C1CCCC=C1C(O)C1CCCCC1` (stereo unspecified), the z-score was 0.342. Consider `COc1ccc(COC(=O)NN=C2C[C@@H](O)[C@@H](O)[C@@H]3[C@@H]4C(=O)N(Cc5ccccc5)C(=O)[C@@H]4CC[C@@H]23)cc1`, for which the z-score is 0.918. Turning to `CO[C@H]1COC(=O)CC=C[C@H](C)[C@H](OC)COC(=O)[C@@H](C)NC(=O)CC=C[C@@H]1C`, the z-score is 0.124.

Consider `CC(C)CON=C1[C@H]2CCn3c(=O)n(C)c(=O)n3[C@H]2[C@H](O)[C@@H]2O[C@H]12`, for which the z-score is -0.0374. As to `CCOC(=O)CCN1C(=O)[C@H]2[C@H]3[C@H](O)[C@H](O)CC(=NOCC=C(C)CCC=C(C)C)[C@@H]3CC[C@H]2C1=O`, the z-score is -1.15.

As for `CC[C@@H](c1ccccc1)n1c(=O)n2n(c1=O)[C@H]1[C@H](O)[C@@H]3O[C@@H]3C(=NOCc3ccccc3)[C@H]1CC2`, the z-score is -0.527. In the case of `CC(CCN1CCCc2nc(C)c(C)cc21)=NO[C@@H](C)c1cn([C@H](CO)Cc2ccccc2)nn1`, the z-score is 0.851. As to `COC(=O)[C@H](C)NC(=O)CCC1CC(OC(=O)NCCc2ccc(F)cc2)CC2(CCCC(COC(=O)NCC3CCCCC3)O2)O1` (stereo partly specified), the z-score was -0.603. Next, `CCOC(=O)[C@H](Cc1ccccc1)NC(=O)CCC1CC(OC(=O)NCc2ccc3c(c2)OCO3)CC2(CCCC(COC(=O)NCCCN3CCCC3=O)O2)O1` (stereo partly specified): -0.131. In the case of `CC(CCC(=O)OC[C@H]1O[C@H](C#Cc2ccccc2)C=C[C@@H]1Oc1ccc(C)cc1)=NOC[C@@H](C)[C@H](OCc1ccccc1)C(C)C`, the z-score was 0.0786.

Consider `CCN1C(=O)[C@H]2[C@H]3[C@H](O)[C@H](O)CC(=NOC[C@@H](O)[C@H]4O[C@@H]5OC(C)(C)O[C@@H]5[C@H]4O)[C@@H]3CC[C@H]2C1=O`, for which the z-score is 0.74. For the compound `CC(C)CON=C1C[C@@H](O)[C@@H](O)[C@@H]2[C@@H]3C(=O)N(Cc4ccc5c(c4)OCO5)C(=O)[C@@H]3CC[C@@H]12`, the z-score was 0.146. For `C=CC[C@@H]1C=C[C@H](ON=C2C[C@@H](O)[C@@H](O)[C@@H]3[C@@H]4C(=O)N(CC)C(=O)[C@@H]4CC[C@@H]23)[C@@H](CO)O1`, the z-score is -0.939. Take `CO[C@H]1COC(=O)CCC[C@H](C)[C@H](OC)COC(=O)CC=C[C@@H]1C`: the z-score is 0.115. Next, `COc1ccc2c(c1)O[C@@H](c1cccc(C(F)(F)F)c1)[C@H](O)C2=O`: 1.23; `CC(CCN1CCCc2nc(C)c(C)cc21)=NOC[C@@H](O)COCc1ccco1`: 0.557; `CCN1C(=O)[C@H]2[C@H]3[C@H](O)[C@H](O)CC(=NO[C@@H]4O[C@H](CO)[C@@H](O)[C@H](O)[C@H]4O)[C@H]3CC[C@H]2C1=O`: -0.18. For `CCOC(=O)[C@H](CC(C)C)NC(=O)CCC1CC(OC(=O)NCc2ccc3c(c2)OCO3)CC2(CCCC(COC(=O)NCCOc3ccccc3)O2)O1` (stereo partly specified), the z-score was -0.0466. Next, `O=C1C2=CC[C@H]3C(=O)N(c4ccc(F)cc4F)C(=O)[C@H]3[C@H]2[C@H](O)[C@@H]2O[C@H]12`: -0.401; `CC(=O)OC[C@H]1O[C@H](C#CCCc2ccccc2)C=C[C@@H]1OC(C)=O`: 0.551. Turning to `CC(C)=NOC(C)CN1CCCc2nc(C)c(C)cc21` (stereo unspecified), the z-score is 0.0251.

For the compound `COC(=O)[C@H](C)NC(=O)CCC1CC(OC(=O)NCc2cccc3ccccc23)CC2(CCCC(COC(=O)NCCOc3ccccc3)O2)O1` (stereo partly specified), the z-score is 0.008. Regarding `C[C@@H]1CC[C@@H](C(=O)O)N[C@H]1c1cccc(N2CCOCC2)c1`, the z-score is 1.32. In the case of `COC(=O)[C@@H]1CC[C@H](C)[C@@H](c2ccc(Br)cc2)N1C[C@H](O)CN=[N+]=[N-]`, the z-score was -0.78.

With `CCOC(=O)[C@H](Cc1ccccc1)NC(=O)CCC1CC(OC(=O)NCCc2ccc(F)cc2)CC2(CCCC(COC(=O)NCc3cccc(C(F)(F)F)c3)O2)O1` (stereo partly specified), the z-score is 0.141. Next, `COc1cccc([C@H]2Oc3ccc(OC)cc3C(=NOCC[C@@H]3C=C[C@H](OC(C)=O)[C@@H](COC(C)=O)O3)[C@@H]2O)c1`: 0.688. In the case of `CC(=O)OC[C@H]1O[C@H](CC=NO[C@@H](C)c2cc(-c3c(C)cc(C)cc3C)no2)C=C[C@@H]1OC(C)=O`, the z-score was 0.165. Next, `CCOC(=O)NN=C1C[C@@H](O)[C@@H](O)[C@@H]2[C@@H]3C(=O)N(c4ccc(F)cc4F)C(=O)[C@@H]3CC[C@H]12`: 0.284. `O=C1[C@H]2[C@H]3[C@H](O)[C@H](O)CC(=NO[C@@H]4O[C@H](CO)[C@@H](O)[C@H](O)[C@H]4O)[C@H]3CC[C@H]2C(=O)N1C[C@@H]1CCCO1`: the z-score is 0.42. On to `CCOC(=O)[C@H](Cc1ccccc1)NC(=O)CCC1CC(OC(=O)NCCc2ccc(F)cc2)CC2(CCCC(COC(=O)NCCC(C)C)O2)O1` (stereo partly specified), for which the z-score is 0.953. For `CO[C@H]1COC(=O)[C@H](C)COC(=O)[C@@H](OCc2ccccc2)C=C[C@@H]1C`, the z-score was 1.02. Next, `O=C1[C@H]2[C@H]3[C@H](O)[C@H](O)CC(=NOC[C@@H](O)COCc4ccco4)[C@@H]3CC[C@H]2C(=O)N1Cc1ccccc1`: 0.17; `CC(C)=CCCC(C)=CCON=C1C[C@@H](O)[C@@H](O)[C@@H]2[C@@H]3C(=O)N(Cc4ccc5c(c4)OCO5)C(=O)[C@@H]3CC[C@H]12`: 0.454. Next, `COC(=O)[C@H](C)NC(=O)CC=C[C@@H](C)[C@@H]1C=C[C@H](O)[C@@H](CO)O1`: 0.64; `COc1ccc(COC(=O)NN=C2C[C@@H](O)[C@@H](O)[C@@H]3[C@@H]4C(=O)N(C[C@@H]5CCCO5)C(=O)[C@@H]4CC[C@@H]23)cc1`: 1.02.
